In the supplement of paper PMC4166925:
± gives the standard deviation of the averaged measurements. Over roughly 33,000 sequences, “E-score (dimensionless, -0.5 to 0.5)” has its median near -0.049; the highest 2% begin near 0.37. This excerpt belongs to a sample that is enriched for the highest values.

Tested on: T1, PmTbr T-box DNA-binding domain (GST fusion)
T1 sequence: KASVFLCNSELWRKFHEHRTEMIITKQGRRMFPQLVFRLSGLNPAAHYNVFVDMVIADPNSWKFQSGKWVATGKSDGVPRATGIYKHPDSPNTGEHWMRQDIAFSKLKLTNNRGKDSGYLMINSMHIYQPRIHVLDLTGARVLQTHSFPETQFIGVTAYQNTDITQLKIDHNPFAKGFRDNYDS
Experiment: PBM E-score of 8-mer (E-score (dimensionless, -0.5 to 0.5)); Tbr is Tbrain of the sea star Patiria miniata (Pm) or the sea urchin Strongylocentrotus purpuratus (Sp); higher = stronger binding preference
Details: the construct has about 5 more residues each side
Outline: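 Universal Agilent oligonucleotide arrays, made double-stranded by primer extension, were incubated with 200 nM GST-fused Tbr T-box DNA-binding domain in PBS (pH 7.5). The protein was expressed in BL21 E. coli at 20 °C and purified by glutathione affinity chromatography. After scanning and quantification, the Universal PBM Analysis Suite assigned an enrichment E-score to each ungapped 8-mer, averaged over duplicate arrays.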

Sequence	PBM E-score of 8-mer
GTCACCGA	0.127 ± 0.041
CCCCTACG	-0.0948 ± 0.0047
AGGAGAAA	-0.109 ± 0.19
AGGTGATG	0.4179 ± 0.0014
GATTAGAC	-0.0447 ± 0.044
TGCGCGAA	0.307 ± 0.017
CTCACCAA	0.211 ± 0.042
AACCTAGG	-0.0117 ± 0.074
GTAGTCGA	-0.0608 ± 0.0079
CAAACTGG	0.102 ± 0.039
ACACATCA	0.299 ± 0.017
ACAGACAT	0.0773 ± 0.016
GTGAAACA	0.188 ± 0.036
CACCTGAA	0.312 ± 0.0079
CATCGCGC	0.262 ± 0.0094
ATGCTGCC	-0.293 ± 0.037
AAGAGCGC	-0.188 ± 0.004
CCACTTAG	-0.0105 ± 0.01
CACCTTCA	0.436 ± 0.0071
GGTGTAAC	0.363 ± 0.027
CACACCGG	0.135 ± 0.057
GATCGAAC	-0.0822 ± 0.031
ACACACCA	0.285 ± 0.011
CGCACACC	0.325 ± 0.022
GGGCGCAA	0.0355 ± 0.036

Sequence	PBM E-score of 8-mer
AGCGAAAG	-0.0461 ± 0.031
GACCTCAC	0.0743 ± 0.032
CCTAGAGG	-0.0482 ± 0.018
CAATGGAC	-0.0519 ± 0.011
ATGGTGCG	0.187 ± 0.036
ATCACCTC	0.4197 ± 0.00045
AGTGTCGC	0.415 ± 0.019
AGCTCCCA	-0.308 ± 0.076
GGGCCCAA	-0.154 ± 0.022
CGGGCAAG	-0.0794 ± 0.036
GATGGCCC	-0.138 ± 0.0089
GCACCTGC	0.395 ± 0.018
CGAGTGCA	-0.0272 ± 0.087
CCTCACAC	0.475 ± 0.005
AACCTCTC	-0.0958 ± 0.093
GATTGCCC	-0.0679 ± 0.024
ACACTTGC	0.407 ± 0.013
CGTGAAAA	0.338 ± 0.026
CTCTCACA	0.3481 ± 0.0026
AACAACAC	0.363 ± 0.01
CTGCGAGA	0.212 ± 0.035
AAGTGACA	0.458 ± 0.0065
AGCGTGAG	0.24 ± 0.042
ACTCGCAG	0.0856 ± 0.036
ACACCAAG	0.35 ± 0.005

Sequence	PBM E-score of 8-mer
ACACCCCC	0.379 ± 0.017
AGTGTGTG	0.338 ± 0.021
ATGACACC	0.463 ± 0.0098
AGTGTCAG	0.384 ± 0.017
CGCGCTCA	0.13 ± 0.034
GCTAACAA	0.252 ± 0.013
CAATGGAA	-0.144 ± 0.028
ATGTCACG	0.262 ± 0.012
GGACCTAA	-0.0476 ± 0.0062
ACGTGCGG	0.191 ± 0.05
GCACTAGC	0.0942 ± 0.018
GACTTCTC	0.148 ± 0.065
ATAATGCC	-0.174 ± 0.081
AGGTGCCA	0.4761 ± 0.0036
GCAAACCC	-0.0342 ± 0.058
AAAAGTGG	0.107 ± 0.0099
ACCTGGGG	0.0226 ± 0.0096
CTCGCACA	0.375 ± 0.0071
CCCGACAG	0.11 ± 0.0062
AGGACCGG	-0.31 ± 0.028
ATTAACAA	0.173 ± 0.14
TGAAGCAA	-0.229 ± 0.055
AAATGTGT	0.432 ± 0.011
GCTTGCGA	0.105 ± 0.024
ATCACCGG	-0.319 ± 0.02

Sequence	PBM E-score of 8-mer
CGTGTTGA	0.295 ± 0.028
GCGCGATA	0.337 ± 0.011
GCATAGTA	-0.202 ± 0.024
GTGACGAA	0.371 ± 0.014
AAGGTGCC	0.405 ± 0.0071
AACACCCA	0.348 ± 0.029
CTGTCACA	0.4 ± 0.0052
CCTCGCAG	0.0735 ± 0.061
AGATGTTC	0.0612 ± 0.07
CAGTGTTC	-0.0572 ± 0.047
GGTGAAAC	0.0805 ± 0.054
GCCATAAA	-0.0292 ± 0.012
ATACCTAA	0.0416 ± 0.058
AAAGGCAC	-0.0325 ± 0.013
ACACTCTG	0.2899 ± 0.00065
GGGGTTGA	-0.000915 ± 0.043
GTCTTCAA	-0.0747 ± 0.03
CACCTGGC	0.427 ± 0.007
GTGTTAAC	0.438 ± 0.017
AGAACATG	-0.102 ± 0.0022
CGAGGAGC	-0.0722 ± 0.028
AAACCAAC	-0.0437 ± 0.062
ATAAGGTA	0.0248 ± 0.096
CTCTTCTA	-0.215 ± 0.1
GTGTCGAA	0.38248 ± 9.9e-05

Sequence	PBM E-score of 8-mer
ACACCCGA	0.422 ± 0.012
AAGGTGAC	0.426 ± 0.011
ACACCTTG	0.481 ± 0.0055
GCACTTAC	0.178 ± 0.015
TGGTGCAA	0.192 ± 0.012
GATGACAA	0.202 ± 0.017
AGTTGTCA	0.4064 ± 0.0017
ATGACACG	0.312 ± 0.017
TCGCTTCA	0.177 ± 0.02
ACTAGCAG	-0.0294 ± 0.074
CTTCACCC	0.0387 ± 0.019
AGTTCGCC	0.0555 ± 0.091
GTCGACAC	0.406 ± 0.013
AACCTAAG	-0.12 ± 0.084
CGTAACAC	0.365 ± 0.011
CCTAAGAC	-0.178 ± 0.094
ATGTGTCA	0.4653 ± 0.0037
CTTGCGAA	0.328 ± 0.029
ACACGTGA	0.292 ± 0.017
AGGTACCA	-0.0398 ± 0.018
CGAAATCG	0.231 ± 0.046
GGGGCTGA	-0.1789 ± 0.00037
CGCGCGAA	0.3963 ± 0.00041
GTTGACAA	0.3821 ± 0.0035
CGCACCAA	0.251 ± 0.04

Sequence	PBM E-score of 8-mer
ATGGCACG	0.189 ± 0.041
ACGTCACA	0.258 ± 0.021
ATATACGA	-0.298 ± 0.059
GACCACCA	-0.142 ± 0.031
CCACCTTC	0.31 ± 0.02
CAGGTGCG	0.4533 ± 0.0028
TAGGCCAA	-0.298 ± 0.065
CCCACCTC	0.2907 ± 0.0021
AAGTGATG	0.28 ± 0.0076
AGCATCCC	-0.136 ± 0.039
ACCACCTG	0.262 ± 0.056
CTTAAGGC	-0.0813 ± 0.065
AAGTGAAA	0.154 ± 0.056
AGTCAATG	-0.195 ± 0.041
CAAAGGTC	-0.13 ± 0.039
TGCGAAAA	0.391 ± 0.03
CTATCACC	0.431 ± 0.0063
ATCCAGCA	-0.175 ± 0.032
AAATGGGC	0.0759 ± 0.0097
AGTGCTAG	0.358 ± 0.0077
AAACTACT	0.0819 ± 0.0066
GTGTTATA	0.426 ± 0.013
CCACTGCC	-0.17 ± 0.095
CAACGCTC	-0.0448 ± 0.0033
GTCAAAAA	0.0926 ± 0.056

Sequence	PBM E-score of 8-mer
GTTCGAAA	-0.132 ± 0.091
AGGCACGG	-0.0977 ± 0.04
ACTCACCG	-0.0077 ± 0.1
AGCGTGAC	0.3524 ± 0.0023
AGGGTGCG	0.356 ± 0.052
GTGCGAGA	0.43391 ± 0.00018
ACTGTCAC	0.392 ± 0.018
AATGTGAT	0.258 ± 0.039
CAACACCA	0.392 ± 0.015
CCCCTAGG	-0.0463 ± 0.05
GAACTGAA	-0.228 ± 0.021
CTGGTGCC	0.128 ± 0.018
CAACCGTG	0.216 ± 0.013
CGTGAGAG	0.265 ± 0.0088
TCTTGGCA	0.0497 ± 0.1
GGATTAAC	0.0329 ± 0.085
AATGCTCC	-0.0523 ± 0.0048
CGGAGTCC	-0.183 ± 0.043
ATGCGATA	0.0765 ± 0.014
CTTAGGAA	-0.24 ± 0.011
AAGTGCCA	0.41 ± 0.0065
CCTCGCAC	0.42 ± 0.014
